Assay [1] is described as follows: liver-stage malaria parasite growth inhibition, primary screen, cell-based, HepG2, luciferase luminescence, HepG2 viability (AID 624349; in the data active means parasite load remaining mostly below about 12%, no sharp cut-off; inactive means mostly above about 10%;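 further: 100% = mean of DMSO negative control wells on the same plate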). The conditions noted are these: P. berghei liver stage in HepG2, luciferase luminescence, concentration not given here; parasite load remaining: stronger effect = lower value; viability: measured here: HepG2 viability without parasites.
A short description of assay [2]: growth inhibition of DIPG glioma cells, dose response, cell-based, SU-DIPG-XIII, MIPE5.0, CellTiter-Glo, qHTS (AID 1347064; cut-off not given, nearly all actives have AC50 up to about 23 µM;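 on AC50: cells exposed to compound for 48 hours before the viability read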). Conditions: SU-DIPG-XIII viability, CellTiter-Glo ATP luminescence. A general note: Cellular ATP, detected with luciferase, serves as a proxy for viable cell number.
A short description of assay [3]: viability loss in pontine glioma line – cell-based, SU-DIPG-XXV, MIPE5.0, CellTiter-Glo, qHTS, dose response (AID 1347065).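 Further: cells exposed to compound for 48 hours before ATP readout.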 Conditions: CellTiter-Glo ATP luminescence.
A short description of assay [4]: SU-DIPG-VI glioma cell viability, MIPE4.0 library, CellTiter-Glo luminescence, qHTS (AID 1347066; cut-off not given, nearly all actives have AC50 up to about 30 µM;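 further: cells exposed to compound for 48 hours before readout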). Conditions: CellTiter-Glo ATP luminescence.
Assay [5] in a line: JHH-DIPG-1 glioma cell viability, MIPE5.0 library, CellTiter-Glo luminescence, qHTS (AID 1347067).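 Further: cells exposed to compound for 48 hours before readout.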 The conditions noted are these: JHH-DIPG-1 glioma viability, CellTiter-Glo ATP luminescence.
Assay [6] is described as follows: SU-DIPG-XXV glioma cell viability, MIPE5.0 library, qHTS (AID 1347068; cut-off not given, nearly all actives have IC50 up to about 30 µM;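 on IC50: cells exposed to compound for 48 hours before viability readout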). For orientation: In qHTS, concentration-response curves come from the screen itself.
A short description of assay [7]: sensitizers of A549 cells to miR-34 induction, primary screen, imaging, A549 dox-inducible miR-34, nuclei and caspase counts (AID 1347080;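 active means compounds whose cell count with miR-34 switched on is under 0.7 times the count with it off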). The conditions noted are these: A549 miR-34 inducible, Hoechst nuclei count, 48 h.
Assay [8] can be described thus: survival rescue of mitochondrial mutant cells in low glucose, primary screen, MELAS cybrids, Rieske KO mouse fibroblasts, CellTiter-Glo (AID 1508586;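 active means mean z-score across replicates of 1.96 or higher in either the MELAS or the Rieske mutant cell line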;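 further: z relative to plate mean and SD of compound and empty wells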).
A short description of assay [9]: viability rescue of complex I mutant cybrids, primary screen, cell-based, galactose medium, ATP luminescence (AID 1645843;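 active means z-score of at least 1.8 in each of two replicates, scored against plate mean and spread of sample wells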;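 further: positive z means more ATP and so rescue of galactose-driven cybrid death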). The conditions noted are these: complex I mutant cybrid cells, 72 h, stronger effect = higher value.
Where [10] appears, read: stronger effect = lower value, cell number ratio, induced over uninduced.
The mark [11] stands for this setting: measured here: relative caspase fold change +Dox/-Dox.
[12] abbreviates: measured here: total cells with miR-34 induction, stronger effect = lower value.
Setting [13] is: measured here: total cells without miR-34 induction.
The mark [14] stands for this setting: MELAS cybrid survival, CellTiter-Glo 48 h, stronger effect = higher value.
Where [15] appears, read: Rieske KO mouse fibroblast survival, CellTiter-Glo 72 h.

Each structure is given as a SMILES string. Several values for one entry are separate records, joined by “and”; a condition that tells them apart may be missing. Equal entries are not always repeated. Results filed as inconclusive are left out. Activity calls are given as the source filed them. Unless noted, cut-off not given; nearly all actives show AC50 up to about 26 µM.

For `NC(=O)c1cccc(-c2cc(Nc3ccc(OC(F)(F)F)cc3)ncn2)c1`, the parasite load remaining in [1] was 33% (inactive). In assay [1], this molecule returned a viability of 100%. Further, the AC50 in [2], in assay [3] and in assay [5] was 20.9 µM (active) in each case. Besides, the outcome in [4] was inactive. The concentration for half-maximal inhibition (IC50) in [6] was 18.6 µM (active). Moreover, the fold change in assay [7] (setting [10]) was 0.899 (inactive); in assay [7] (setting [11]) it was 1.65. The cell count in assay [7] (setting [12]) is 7160; in [7] (setting [13]) it was 7960. In addition, the figures for the z-score in assay [8] (setting [14]) and in assay [8] (setting [15]) were -0.11 (inactive) and -0.362, respectively.
Regarding `CC1(C(=O)O)CCC2(C)CCC3(C)C(=CC(=O)C4C5(C)CCC(OC6OC(C(=O)O)C(O)C(O)C6OC6OC(C(=O)O)C(O)C(O)C6O)C(C)(C)C5CCC43C)C2C1` (stereo not drawn), the molecule was classed as inactive in assay [2], in [3], in assay [5] and in assay [6].
On to `COCc1c(-c2ccc(NC(=O)Nc3cc(C(F)(F)F)ccc3F)c(F)c2)c2c(N)ncnn2c1CN1CCOCC1`, for which the half-maximal activity concentration (AC50) in assay [2] was 0.295 µM (active); in assay [3] it was 0.186 µM (active); in assay [5], 6.61 µM (active). In addition, the IC50 in assay [6] was 7.42 µM (active).
With `CCNCCc1ccc(CN(CC)c2cc(OC)ccc2[C@@H]2CCc3cc(O)ccc3C2)cc1`, the AC50 was 7.42 µM (active) in assay [2], 8.33 µM (active) in assay [3] and 5.25 µM (active) in assay [5]. Further, the IC50 in [6] is 3.32 µM (active).
`CC1(C)CCC2(CC1)N[C@@H](C(=O)N[C@@H]1CC[C@@H](C(N)=O)OC1)[C@H](c1ccnc(Cl)c1F)[C@]21C(=O)Nc2cc(Cl)ccc21`: the concentration at half-maximal activity (AC50) was 16 µM (active) in assay [2], 16 µM (active) in assay [3] and 20.1 µM (active) in assay [5]. In assay [6], the call was inactive.
In the case of `CN(C)N(C)C(=O)[C@@]1(Cc2ccccc2)CCCN(C(=O)[C@@H](Cc2c[nH]c3ccccc23)NC(=O)C(C)(C)N)C1`, the molecule was classed as inactive in [2], in assay [3], in assay [5] and in [6].
On to `COCCCc1sc(-c2ccccc2)nc1C(=O)Nc1ccccc1-c1nc2cc(CN3CCCC3)cnc2s1`, for which the figures for the AC50 in assay [2] and in assay [3] were 9.1 µM (active) and 12.9 µM (active), respectively.
Turning to `NC(=S)N/N=C/c1ncccc1N`, the AC50 was 11.8 µM (active) in assay [2], 16.6 µM (active) in [3] and 14.8 µM (active) in [5].
In the case of `CC(C)n1c(=O)cc(N[C@@H](C)c2ccccc2)[nH]c1=O`, the figures for the AC50 in [2], in [3] and in assay [5] were 9.34 µM (active), 10.5 µM (active) and 14.8 µM (active), respectively. Moreover, in assay [6], the molecule was called inactive.
For `Nc1nccc2c1ncn2[C@@H]1C=C(CO)[C@@H](O)[C@H]1O`, the outcome in assay [2], in assay [3], in assay [5] and in assay [6] was inactive.
On to `CC(C)C(N)C(=O)OCC(CO)OCn1cnc2c(=O)[nH]c(N)nc21` (stereo not drawn), for which the molecule was classed as inactive in assay [2], in [3], in [5] and in assay [6].
As for `CCS(=O)(=O)N1CCN(c2ccc(Nc3ncc(C(N)=O)c(NC4CC4)n3)cc2)CC1`, the AC50 was 16.6 µM (active) in assay [2], 11.8 µM (active) in [3] and 14.8 µM (active) in assay [5]. Also, the IC50 in assay [6] is 23.5 µM (active).
Consider `CN[C@@H](C)C(=O)N[C@H](C(=O)N1CCC[C@H]1C(=O)Nc1snnc1-c1ccccc1)C1CCCCC1`, for which the result in assay [2], in [3], in [5] and in [6] was inactive.
Regarding `Cc1cc(O)c(-c2ccc([C@@H](C)CN(C)C)cc2)c2c1[nH]c(=O)c1sccc12`, the concentration at half-maximal activity (AC50) is 0.417 µM (active) in assay [2], 0.332 µM (active) in assay [3] and 0.417 µM (active) in assay [5]. The half-inhibitory concentration (IC50) in assay [6] was 0.332 µM (active).
With `CN(C)c1cc(NC(=O)CNC(C)(C)C)c(O)c2c1C[C@H]1C[C@H]3[C@H](N(C)C)C(=O)C(C(N)=O)=C(O)[C@]3(O)C(=O)C1=C2O`, the outcome in assay [2], in [3] and in assay [5] was inactive.
For `COc1ncc(Nc2ncc([C@H](C)N3CCN(S(C)(=O)=O)CC3)cc2-c2nc(C)nc(N)n2)cc1F`, the AC50 was 0.525 µM (active) in assay [2], 0.105 µM (active) in assay [3] and 1.18 µM (active) in [5].
`C=CCN(/C=C1\C(=O)O[C@@H](COC)[C@]2(C)C1=C(O)C(=O)C1=C2[C@@H](OC(C)=O)C[C@]2(C)C(=O)CC[C@H]12)CC=C`: the AC50 is 16.6 µM (active) in [2] and 9.34 µM (active) in assay [3]. The outcome in [6] was inactive.
Turning to `Cc1cc(-c2cnn3c(NCC4CC(C)(O)C4)cc(Oc4cccnc4)nc23)ccc1C(=O)NC1CC1` (stereo not drawn), the molecule was called inactive in assay [2] and in assay [6]. The AC50 in assay [3] is 1.48 µM (active).
Regarding `CCN(CCCOc1ccc2c(Nc3cc(CC(=O)Nc4cccc(F)c4)[nH]n3)ncnc2c1)CCOP(=O)(O)O`, the molecule was called inactive in assay [2] and in [6]. Further, the AC50 in assay [3] is 1.18 µM (active).
As for `Cc1nnc(C(C)C)n1C1CC2CCC(C1)N2CCC(NC(=O)C1CCC(F)(F)CC1)c1ccccc1` (stereo not drawn), the call in assay [2], in assay [3], in [5] and in assay [6] was inactive. Besides, the fold change is 0.913 (inactive) and 0.876 (inactive) in assay [7] (setting [10]); 0.655 and 0.632 in assay [7] (setting [11]). The cell count is 8280 and 7990 in assay [7] (setting [12]); 9060 and 9120 in assay [7] (setting [13]). Also, the z-score in assay [8] (setting [14]) is 0.322 (inactive) and -0.218 (inactive); in assay [8] (setting [15]) it was -0.412 and -0.846; in [9], 0.505 (inactive).
`Cc1cc(O[C@@H](CCC(F)(F)F)c2ccc(C(=O)NCCC(=O)O)cc2)cc(C)c1-c1ccc(C(C)(C)C)cc1`: the AC50 in assay [2] was 11.8 µM (active); in [3] it was 9.34 µM (active). The IC50 in assay [6] was 8.33 µM (active).
Turning to `NCc1ccc(OCCCc2sc(-c3ccc4c(c3)/C(=N/Nc3nc5ccccc5s3)CCC4)nc2C(=O)O)cc1`, the molecule was classed as inactive in [2], in assay [3] and in [6].
As for `C=C1[C@H](OC(=O)/C=C(\C)CC)C[C@@H](C(C)C)[C@@H]2[C@H]([C@@H](C)OC(C)=O)C(=O)C[C@@H]12`, the half-maximal activity concentration (AC50) in [2] and in [5] was 18.6 µM (active) in each case. The molecule was classed as inactive in assay [6].
`CN(C)S(=O)(=O)c1ccc2c(c1)C(=Cc1cc3c([nH]1)CCCC3)C(=O)N2`: the outcome in assay [2] and in [4] was inactive.
For the molecule `COc1cccc([C@@H](C)NCCCc2ccccc2Cl)c1`, the result in [2], in assay [4], in [5] and in [6] was inactive.

Usually viability stands for the share of living cells, or the viability signal relative to a control. In general, AC50 refers to the concentration giving half of the maximal activity seen. In general, IC50 refers to the concentration that gives 50% inhibition.

For the origin of these results see PubChem BioAssay.
